# Shown are actives, neighbours in structure and some others; about 6.9% of the full set was active somewhere.
# Giardia killer: kills Giardia lamblia | Giardia lamblia trophozoite viability | activity change, % at 7.66 µM, hits read low | hit rate 0.15% among 340,000 | AID 540267; in the data active = activity change below about -80%; inconclusive = between about -30% and that limit;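 note: parasites exposed to compound for two days anaerobically before the ATP read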
#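 Killing of trophozoites was scored by loss of ATP luminescence after a 48 hrs anaerobic exposure to compounds at 37 deg C, using 100 cells per well.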
# ASM inhibitor: human S-ASM enzyme inhibition | placental ASM, HMU-PC fluorogenic substrate, 60 min | Potency, µM (top dose mostly 57.5 µM), most hits filed as inhibitors | hit rate 0.006% among 340,000 | P17405
# Target sequence (P17405 47-631 limits assumed): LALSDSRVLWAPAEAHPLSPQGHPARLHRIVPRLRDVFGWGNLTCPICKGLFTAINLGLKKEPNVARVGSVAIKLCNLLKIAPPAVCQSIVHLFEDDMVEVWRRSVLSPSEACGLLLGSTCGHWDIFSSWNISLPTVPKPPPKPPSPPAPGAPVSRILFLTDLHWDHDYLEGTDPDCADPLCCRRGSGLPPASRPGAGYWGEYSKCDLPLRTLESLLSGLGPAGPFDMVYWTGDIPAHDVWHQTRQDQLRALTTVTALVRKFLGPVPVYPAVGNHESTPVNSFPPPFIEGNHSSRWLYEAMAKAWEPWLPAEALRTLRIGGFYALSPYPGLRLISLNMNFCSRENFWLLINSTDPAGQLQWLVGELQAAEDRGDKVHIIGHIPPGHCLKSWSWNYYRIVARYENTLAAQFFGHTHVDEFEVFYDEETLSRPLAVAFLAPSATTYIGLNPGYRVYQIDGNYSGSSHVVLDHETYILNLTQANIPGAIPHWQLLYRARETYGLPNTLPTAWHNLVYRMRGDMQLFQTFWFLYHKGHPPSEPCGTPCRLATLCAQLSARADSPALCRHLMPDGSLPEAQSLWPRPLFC
#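 Human placenta-derived ASM preincubated with compound 10 min at room temperature, then reacted with 9 uM (final) fluorogenic HMU-PC substrate for 60 min at 37 C. Stop solution raises pH to 10; fluorescence read at Ex 386/Em 447 nm.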
# SW480 rerep: DNA re-replication induction in SW480 cells; SW480 DNA re-replication, Hoechst DNA content imaging, 48 h; Potency, µM (top dose mostly 46.1 µM), hits mostly activators; hit rate 1.8% among 340,000; note: nearly all actives have a fitted effect of over 55% in size
#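 Quantitative HTS format with DMSO vehicle controls; 48 hr drug incubation at 37 C, then 40 min Hoechst staining and scanning imager measurement at 405 nm excitation.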
# MCF10A rerep: induces DNA re-replication in MCF 10a normal breast cells; MCF 10A DNA re-replication, Hoechst nuclear intensity, 48 h; AID 624296; hit rate 2.9% among 350,000; Potency, µM (series often up to 46.1 µM), actives largely listed as activators; note: nearly all actives have a fitted effect of over 50% in size
# KB-3-1 tox: KB-3-1 parental cell cytotoxicity; KB-3-1 viability, CellTiter-Glo ATP luminescence, 72 h; Potency, µM (highest dose often 46.1 µM), actives largely listed as cytotoxic; hit rate 1.4% among 400,000; AID 1347075; note: nearly all actives have a fitted effect of over 60% in size
#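 Here the drug-naive KB-3-1 line serves as comparator for MDR sub-line selectivity; cells received compound titrations, 72 h at 37 °C, then CellTiter-Glo readout.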
# KB-V1 MDR tox: kills drug-selected multidrug resistant KB-V1 cells; KB-V1 MDR cells viability, CellTiter-Glo, 72 h; Potency, µM (top dose mostly 46.1 µM), usual class: cytotoxic; hit rate 3.4% among 400,000; note: nearly all actives have a fitted effect of over 60% in size
#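 In this primary screen, KB-V1 cells overexpressing P-gp are incubated with library compounds (lowest to highest concentration) for 72 h at 37 degrees C before a luminescent ATP viability read.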
# Numbers stand for hits; n = inactive; u = inconclusive; x = not tested or not shown; [ ] = remark or other dose. Unless noted, calls come from the whole dose curve; as a rule, active = well fitted curve in the direction sought with a large enough effect; inconclusive = small, poorly fitted or top-dose-only effect, or another doubt; inactive = no such curve, though single readings can be large; an effect the other way counts as inactive or inconclusive.
SMILES,Giardia killer,ASM inhibitor,SW480 rerep,MCF10A rerep,KB-3-1 tox,KB-V1 MDR tox
CCOC(=O)c1c(NC(=O)/C=C/C(=O)O)sc(C)c1-c1ccc(C)c(C)c1,n,n,n,4.1µM,n,n
CSc1nsc(/C=C/Nc2ccc(F)cc2F)c1C#N,n,n,u,u,n,n
Nc1[nH]nc2nc3ccccc3cc12,n,n,n,n,u,u
CN1CCN(c2ccccc2NC(=O)c2ccc([N+](=O)[O-])o2)CC1,-92,n,2.3µM,15µM,x,x
N#Cc1ccccc1NC(=O)COC(=O)/C=C/c1cn(-c2ccccc2)nc1-c1ccc(Cl)cc1,n,n,n,n,23µM,n
CCOc1ccccc1NC(=O)CCC(=O)Nc1ccccc1OCC,n,n,n,n,n,n
COc1ccc(C(=O)CC(=O)c2ccccc2)cc1,n,n,2.91µM,n,n,u
CCOC(=O)C(=CNNc1ccccc1)C(=O)OCC,n,n,n,n,n,n
COC(=O)c1sccc1NC(=O)CSc1ccccc1NS(=O)(=O)c1ccc(Br)cc1,n,n,n,n,21µM,4.1µM
Cc1ccc(NC(=O)C2CCCN2S(=O)(=O)c2ccc3c(c2)C(C)(C)C(=O)N3C)cc1 (configuration not stated),x,x,x,x,u,n
COc1cccc(-c2nn(C)c3sc(C(=O)NCc4ccco4)cc23)c1,n,n,n,6.31µM,u,n
Cc1ccccc1CCNC(=O)c1cc2ccccn2n1,x,x,x,x,n,n
Clc1nc(NCc2cccs2)c2[nH]cnc2n1,n,x,x,x,n,n
CCOC(=O)c1c(SCC(=O)Nc2nccs2)nc(C)c(C)c1C,n,n,n,16µM,x,x
Cc1ccc(Nc2nc(CSc3nnnn3C)cs2)cc1,n,n,n,n,n,23µM
Cc1ccc(N=CC2=C(O)CC(c3ccco3)CC2=O)cc1 (configuration not stated),n,n,n,n,n,u
Cn1c(CS(=O)Cc2c(Cl)cccc2Cl)nnc1SCc1ccc(Cl)cc1 (configuration not stated),n,n,n,n,n,5.2µM
COc1cc(-c2cc(C(=O)Nc3ccc(O)cc3)c3ccccc3n2)cc(OC)c1OC,n,n,n,n,n,n
C=CCC[C@@H](Cc1ccc(F)cc1)C(=O)OC[C@@H](Cc1c[nH]c2ccccc12)NC(=O)[C@H](CC=C)CC(=O)N[C@H](CO)Cc1ccccc1,n,n,n,16.4µM,u,n
CCOc1ccc(-n2c(=O)c3c(C)c(C)sc3n(Cc3cc(=O)n4cc(Cl)ccc4n3)c2=O)cc1,x,x,x,x,n,n
COc1ccc(NC(=O)CSc2nc3ccccc3nc2N2CCCC2)cc1Cl,n,n,n,23µM,n,n
CCc1cc2c(=O)nc3n(c2s1)Cc1ccccc1/C3=C(/O)c1ccccc1Cl,n,n,n,6.5µM,n,n
CCn1nc(C)c2c(-c3ccccc3)cc(=O)n(C(C)C(=O)NCc3cccc(OC)c3)c21 (configuration not stated),x,x,x,x,n,n
CSc1cccc(NC(=O)COC(=O)C2(c3ccccc3)CC2)c1,n,n,u,n,n,18µM
CS(=O)(=O)N1CCN(c2ccccc2NC(=O)c2ccc([N+](=O)[O-])o2)CC1,-98,n,n,u,n,u
SMILES,Giardia killer,ASM inhibitor,SW480 rerep,MCF10A rerep,KB-3-1 tox,KB-V1 MDR tox
Cc1ccc2cc(C3C(C#N)=C(N)Oc4c3ccc3cccnc43)c(=O)[nH]c2c1 (configuration not stated),n,n,u,u,n,n
CCOc1ccc(NC(=O)CSc2ccc(-c3ccco3)nn2)cc1,n,n,n,n,n,n
Cc1ccc(-n2ncc3c(Nc4ccc5c(c4)OCCO5)ncnc32)cc1C,x,x,x,x,n,n
CC(C)N(C(=O)CSc1n[nH]c(=O)n1CCc1ccccc1)C(C)C,n,n,n,n,n,n
CCCCNCCOCCOc1ccccc1-c1ccccc1,n,x,u,n,n,18µM
CCn1ccnc1C(O)c1ccccc1OC (configuration not stated),n,n,18µM,13µM,n,n

# From PubChem BioAssay
